# From PubChem
# POLK inh: qHTS for Inhibitors of Polymerase Kappa. DNA polymerase kappa (Homo sapiens), Q9UBT6. purified Pol kappa, fluorescent DNA synthesis assay, 10 min. Potency, µM (highest dose often 107 µM), for the others: at the top dose activity, negative = inhibition, most hits filed as inhibitors. 400,000 tested, 0.53% active; note: % is set by controls: 0 for no effect and ±100 for the full control effect
# Target sequence (Q9UBT6 whole entry, looked up): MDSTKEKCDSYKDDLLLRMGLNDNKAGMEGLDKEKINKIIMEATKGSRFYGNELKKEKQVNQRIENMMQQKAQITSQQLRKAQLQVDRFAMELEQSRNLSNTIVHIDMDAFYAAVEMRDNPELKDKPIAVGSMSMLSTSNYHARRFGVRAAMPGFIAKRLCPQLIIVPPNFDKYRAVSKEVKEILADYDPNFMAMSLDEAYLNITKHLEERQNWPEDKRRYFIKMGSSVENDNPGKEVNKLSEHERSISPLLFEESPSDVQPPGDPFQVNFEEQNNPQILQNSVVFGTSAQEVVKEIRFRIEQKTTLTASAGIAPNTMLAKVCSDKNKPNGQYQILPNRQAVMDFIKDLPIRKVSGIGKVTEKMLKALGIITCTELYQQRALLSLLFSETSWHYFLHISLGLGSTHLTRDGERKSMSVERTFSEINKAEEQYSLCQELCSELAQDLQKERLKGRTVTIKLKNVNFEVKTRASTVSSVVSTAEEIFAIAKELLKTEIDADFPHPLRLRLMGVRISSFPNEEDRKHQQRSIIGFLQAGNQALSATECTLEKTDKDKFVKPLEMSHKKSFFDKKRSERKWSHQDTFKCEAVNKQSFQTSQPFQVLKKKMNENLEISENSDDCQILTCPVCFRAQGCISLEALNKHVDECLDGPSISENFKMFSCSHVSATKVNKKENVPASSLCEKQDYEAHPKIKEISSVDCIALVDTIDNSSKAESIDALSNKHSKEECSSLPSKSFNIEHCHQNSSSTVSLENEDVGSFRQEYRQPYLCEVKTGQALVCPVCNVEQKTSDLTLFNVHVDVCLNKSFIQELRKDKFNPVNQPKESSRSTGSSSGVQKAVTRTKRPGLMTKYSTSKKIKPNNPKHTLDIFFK
#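 Fluorescent qHTS in 1536-well format: enzyme (10 nM) and compound sat 15 min at room temperature before 50 nM substrate (final) was added. Signal taken at 0 and 10 min; no-enzyme buffer wells were negative controls.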
# L3MBTL1 block: qHTS Assay for the Inhibitors of L3MBTL1 | Lethal(3)malignant brain tumor-like protein 1 (Homo sapiens), Q9Y468 | AlphaScreen L3MBTL1–H3K9me1 peptide binding | Potency, µM (highest dose often 57.1 µM), for the others: top-dose activity, negative = inhibition, most hits filed as inhibitors | 230,000 tested, 0.66% active; note: % is set by controls: 0 for no effect and ±100 for the full control effect; nearly all actives have a fitted effect of over 60% in size
#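 Read-out is AlphaScreen signal from streptavidin donor and nickel chelate acceptor beads (10 ug/mL final each) bridging L3MBTL1 (50 nM) and biotinylated K9-monomethylated H3(1-15) peptide (75 nM), after 30 min compound exposure at room temperature.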
# Pol beta inh: qHTS Assay for Inhibitors of DNA Polymerase Beta; P06746; Pol beta primer extension/strand displacement, fluorescence kinetic; 340,000 tested, 1.3% active; Potency, µM (series often up to 114 µM), inactives show top-dose activity change, negative = inhibition, hits mostly inhibitors; note: % is set by controls: 0 for no effect and ±100 for the full control effect
#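 Reaction started by 50 nM substrate onto compound-treated Pol beta (10 nM, 15 min preincubation, room temperature); plates read at 0 min and 10 min. Normalized concentration-effect data fitted by four-parameter Hill equation.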
# POLI inh: qHTS for Inhibitors of Polymerase Iota. DNA polymerase iota (Homo sapiens), Q9UNA4. Pol iota fluorescent replication assay, 10 min. Potency, µM (doses to about 115 µM), for the others: top-dose activity, negative = inhibition, usual class: inhibitors. 390,000 tested, 1% active. AID 588590, 2011
#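 Pol iota at 10 nM preincubated 15 min with compounds at room temperature; reaction started with fluorescent substrate, 50 nM final. Fluorescence read kinetically at 0 and 10 min; buffer-only wells as negative control.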
# POLH inh: qHTS for Inhibitors of Polymerase Eta; DNA polymerase eta (Homo sapiens), Q9Y253; recombinant Pol eta, fluorescent DNA replication assay; Potency, µM (titrated, usually from 114 µM), for inactives: at the top dose activity change, negative = inhibition, most hits filed as inhibitors; 390,000 tested, 1.2% active; AID 588591, 2011; note: % is set by controls: 0 for no effect and ±100 for the full control effect
#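 Fluorescent replication assay: 50 nM final substrate added after a 15 min room-temperature compound preincubation with 10 nM enzyme. Signal taken at 0 min and again at 10 min.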
# The depositor's hits bear a star; ? = inconclusive; nt = not tested or not shown; [ ] = dose if it differs, or a comment. Compounds with a hit are over-represented: about 2.4% of the library has one in this group of screens. Calls come from the whole dose curve; as a rule, active = well fitted curve in the direction sought with a large enough effect; inconclusive = small, poorly fitted or top-dose-only effect, or another doubt; inactive = no such curve, though single readings can be large; an effect the other way counts as inactive or inconclusive. Potency is the fitted concentration of half-maximal effect.
SMILES,POLK inh,L3MBTL1 block,Pol beta inh,POLI inh,POLH inh
Cc1ccccc1NC(=O)/C(C#N)=C\c1cc(C)n(-c2ccc(C(=O)O)cc2)c1C,-29%,nt,?,-65%,22µM*
CCc1ccc(NC(=O)C2CCN(S(=O)(=O)c3ccc4c(c3)NC(=O)C(C)S4)CC2)cc1 (configuration not stated),-19%,nt,?,79µM*,0%
C=CCNC(=O)c1ccccc1NC(=O)Nc1ccccc1,-8%,-1%[11.4 µM],-3%,89µM*,-10%
COCCOC(=O)c1[nH]c2c(c1C)C(=O)CC(c1ccc(F)cc1)C2 (configuration not stated),-2%,0%,?,5%,-13%
COc1cc(OC)c(OC)cc1/C=N/Nc1ncnc2c1[nH]c1ccccc12,-5%,11%,3%,22%,-3%
O=C(NC1CCCCCC1)c1ccco1,89µM*,nt,5%,32µM*,-4%
CCCCN1CC[C@H]2C=CC[C@@H](C(=O)NC3CCCCC3)[C@H]2C1=O,-18%,nt,nt,3%,nt
O=C1C(Cl)=C(Nc2ccc(O)cc2)C(=O)c2ccccc21,-16%,-2%,-21%,119%,-7%
O=C(N/N=C/c1ccc([N+](=O)[O-])o1)c1ccccc1NS(=O)(=O)c1cccs1,-25%,-12%,?,40µM*,56µM*
CC(C)(C)OC(=O)N1C=CCC1CN1C(=O)COCC1=O (configuration not stated),-1%,nt,nt,2%,nt
O=C(/C=C\c1ccco1)Oc1cccc2cccnc12,?,nt,22µM*,25µM*,-16%
COc1cc(OC)c(Nc2nc3ccc(C(=O)c4ccccc4)cc3n3c(C)nnc23)cc1Cl,15%,nt,-2%,28%,-19%
COc1cc(/C=N\NC(=O)c2ccc(C)nc2)ccc1OC(=O)c1ccc2c(c1)OCO2,3%,nt,20µM*,-12%,?
CCCCCCc1cc2cc(C(N)=O)c(=N)oc2cc1O,nt,nt,32µM*,nt,nt
Cc1c(C(=O)OCC2CCCCC2)[nH]c2c1C(=O)CC(c1ccccc1Cl)C2 (configuration not stated),-20%,nt,-3%,21%,-6%
Cc1ccc(NC(=O)CSc2nc(-c3ccc(F)cc3)nc3c2Cc2c(CO)cnc(C)c2O3)cc1C,-8%,nt,-1%,4%,6%
Cc1nc2ccccc2c(=O)n1/N=C/c1ccc2ccccc2c1O,1%,32µM*,-1%,?,0%
CCCCNC(=O)c1sc(=S)n2c1[nH]c(=O)c1ccc(C(=O)NCCc3ccc(OC)c(OC)c3)cc12,?,nt,?,14µM*,18µM*
COc1ccc(Br)cc1CNc1ccc(O)cc1,-11%,?,3%,2.8µM*,7%
Nc1c(N(CCC2=CCCCC2)C(=O)c2ccccc2F)c(=O)[nH]c(=O)n1Cc1ccccc1,-16%,4%,nt,79µM*,-10%
Nc1sc2c(c1C(=O)NC1CCS(=O)(=O)C1)CCC2 (configuration not stated),-16%,-5%,-11%,?,18µM*
Cc1ccc2nc(N/N=C\c3ccc([N+](=O)[O-])o3)nc(-c3ccccc3)c2c1,-18%,nt,28µM*,?,?
Cc1nc(S/C(=C/c2ccc(-c3ccc(Cl)cc3)o2)C(=O)O)n[nH]1,-21%,nt,18%,-5%,25µM*
CCCCCn1c(=O)[nH]c2cc(C(=O)NCCc3ccc(OC)c(OC)c3)ccc2c1=O,4%,nt,5%,-4%,-11%
N/C(=N\OC(=O)Cc1cccs1)c1ccccc1,-27%,26%,-14%,4%,16µM*
SMILES,POLK inh,L3MBTL1 block,Pol beta inh,POLI inh,POLH inh
O=C(NN=Cc1ccccc1C(=O)O)c1ccc(NS(=O)(=O)c2cccs2)cc1,-5%,2%,nt,53%,-13%
OCCN1CN=C(Nc2nc3ccccc3o2)NC1,-4%,3%,20%,-3%,-14%
Cc1ccc(S(=O)(=O)n2nc(-c3ccco3)nc2NCc2ccccc2Cl)cc1,-7%,nt,0%,-5%,-11%
O=C(O)c1ccc(N2C(=O)CSC2=S)cc1,79µM*,nt,nt,?,0%
COCCNC(=O)CCCN1C(=O)CCn2nc(-c3cccn3C)cc21,-14%[60.1 µM],nt,1%,30%,-26%
O=C(O)Cc1ccc(C(=O)CSc2ccccc2)s1,?,?,16µM*,25µM*,20µM*
COc1ccc(/C=c2\[nH]c(=O)/c(=C/c3ccc(OC)cc3)[nH]c2=O)cc1,11%,nt,nt,20%,nt
CN(C)CCCNC(=O)c1ccccn1,-6%,nt,8%,11%,-6%
CCC(=O)NC(c1cccc([N+](=O)[O-])c1)c1c(O)ccc2ccccc12 (configuration not stated),-19%,?,2%,89µM*,2%
C=CSc1sc(Cl)c(N(CC)CC)c1[N+](=O)[O-],-7%,?,20µM*,?,?
CSc1ccc(NC(=O)Nc2ccc(C(=O)NCC(=O)O)cc2)cc1,-20%,-13%,28µM*,5%,?
COc1ccc(Nc2ncnc3c2cnn3-c2ccc(C)cc2C)cc1,-9%[60.1 µM],nt,1%,7%,-16%
CCN1CCN(C(c2ccc(SC)cc2)c2c(O)cc(C)n(Cc3ccco3)c2=O)CC1 (configuration not stated),-12%[60.1 µM],nt,1%,?,-6%
O=C(CN1C(=O)C(=O)N(Cc2ccco2)C1=O)NC1CCCCC1,?,-20%,-15%,?,32µM*
CC(=O)Nc1cccc(-n2cc3c(c2-c2ccccc2Cl)c(=O)n(C)c(=O)n3C)c1,89µM*,nt,27%,?,8%
Cc1c(NC(=O)c2ccc(Cl)cc2)cc(C(C)C)c(O)c1S(=O)(=O)c1ccc(Cl)cc1,-28%,nt,-11%,12%,-20%
Cc1ccccc1OCC(=O)NCC(=O)OCC(=O)c1ccc(Br)cc1,5%,nt,nt,16%,nt
Cc1c(C(=O)O)cccc1-c1ccc(/C=C2\SC(=O)NC2=O)o1,?,-1%,7%,?,22µM*
C=CCn1c(COc2cccc(C)c2)nnc1SCC(=O)NC(=O)NCc1ccco1,?,?,20µM*,71µM*,?
CC1=CC(=O)c2c(O)ccc(O)c2C1=O,nt,0.79µM*,1.8µM*,nt,nt
Cc1ccc(OC(=O)CSc2nnc(CNC(=O)c3ccccc3)o2)cc1,-5%,nt,-12%,-9%,-15%
CC(C)n1c(SCC(=O)N2c3ccccc3Sc3ccccc32)nc2c1c(=O)n(C)c(=O)n2C,-3%,1%,8%,-16%,-4%
COc1ccccc1-c1cc(NC(=O)COc2ccc(C)c(C)c2)n(-c2ccccc2)n1,-9%[60.1 µM],nt,-30%,-6%,-6%
CC(C)=CCCC(C)C1CC[C@@]2(C)C3=C(CC[C@@]12C)C1(C)CCC(O)C(C)(C)C1CC3 (some centres not stated),-10%[60.1 µM],nt,nt,nt,nt
